The list is not random: actives were taken first. Their share in the collection is about 19%.
HepG2 tox – counter-screen for TGF-b inhibitors: cytotoxicity in HepG2 cells | HepG2 CAGA-GFP viability, ATP luminescence, 18 h | Potency, µM (series often up to 46.1 µM), inactives show at the top dose activity change, negative = cytotoxicity, hits mostly cytotoxic | hit rate 0.76% among 410,000 | AID 588856; note: potency is the fitted concentration of half-maximal effect
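HepG2 CAGA-GFP cells (1000/well, DMEM with 1% FBS) received compound, then TGF-beta at 500 pg/mL final, and were incubated 18 hours at 37 degrees C. Viability was read by CellTiter-Glo luminescence. Media-only wells were set as complete cell-killing and DMSO as no toxicity.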
TGFb inhibitor – TGF-b pathway inhibition; HepG2 CAGA-GFP TGF-b/SMAD3 reporter, GFP fluorescence, 18 h; TGF-beta stimulated, 500 pg/mL final; Potency, µM (top dose mostly 46.1 µM), inactives show at the top dose activity, negative = inhibition, usual class: inhibitors; hit rate 1.2% among 410,000; AID 588855; note: potency is the fitted concentration of half-maximal effect; % is set by controls: 0 for no effect and ±100 for the full control effect; nearly all actives have a fitted effect of over 65% in size
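Read-out: total well GFP (ex488/em500-530) summed from mean per-cell fluorescence. Cells: HEPG2 CAGA-GFP, 1% FBS DMEM, 18 h at 37 degrees C with 500 pg/mL final TGF-beta. Unstimulated wells served as the full-inhibition control; stimulated DMSO wells = 0%.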
TDP1 cell CPT – DT40-hTDP1 cell growth loss with CPT | hit rate 12% among 420,000 | Potency, µM (top dose mostly 46.2 µM), for inactives: at the highest dose activity change, negative = growth inhibition, most hits filed as inhibitors | chicken DT40 Tdp1-/-;hTDP1 cells + 20 nM CPT, ATP luminescence, 48 h; note: potency is the fitted concentration of half-maximal effect; % is set by controls: 0 for no effect and ±100 for the full control effect; nearly all actives have a fitted effect of over 55% in size
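Cell growth measured by CellTiter-Glo luminescence after a minimum 48 h, 37 C compound exposure with 20 nM CPT in Tdp1-knockout DT40 cells stably expressing hTDP1, seeded 400/well; qHTS titration format.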
TDP1 block – blocks human tyrosyl-DNA phosphodiesterase 1; Q9NUW8; hit rate 0.28% among 350,000; Potency, µM (series often up to 130 µM), inactives show at the top dose activity change, negative = inhibition, usual class: inhibitors; recombinant TDP1, AlphaScreen DNA substrate cleavage; AID 485290; note: potency is the fitted concentration of half-maximal effect; % is set by controls: 0 for no effect and ±100 for the full control effect; nearly all actives have a fitted effect of over 40% in size
Target sequence (Q9NUW8 whole entry, looked up): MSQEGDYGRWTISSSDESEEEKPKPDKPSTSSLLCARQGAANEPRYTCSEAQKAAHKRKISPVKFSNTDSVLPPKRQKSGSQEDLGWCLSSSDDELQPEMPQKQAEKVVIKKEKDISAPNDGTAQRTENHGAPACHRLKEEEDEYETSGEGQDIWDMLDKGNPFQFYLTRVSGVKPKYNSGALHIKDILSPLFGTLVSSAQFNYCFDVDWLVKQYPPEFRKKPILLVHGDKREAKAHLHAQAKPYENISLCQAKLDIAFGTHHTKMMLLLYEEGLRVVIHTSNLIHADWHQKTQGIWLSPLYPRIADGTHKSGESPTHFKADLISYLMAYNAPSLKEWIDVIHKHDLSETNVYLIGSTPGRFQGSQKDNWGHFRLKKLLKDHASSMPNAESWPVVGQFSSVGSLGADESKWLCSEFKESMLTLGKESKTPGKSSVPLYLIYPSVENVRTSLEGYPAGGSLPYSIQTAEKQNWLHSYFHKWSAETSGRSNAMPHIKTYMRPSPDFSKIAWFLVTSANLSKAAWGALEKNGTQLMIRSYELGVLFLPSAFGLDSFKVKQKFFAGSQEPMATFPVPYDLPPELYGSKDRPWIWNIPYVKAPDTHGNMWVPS
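E. coli-derived human Tdp1, 1 nM final. Cpd preinc 15 min RT; substrate 15 nM final, 5 min RT; AS bead mix 10 ug/ml final, 10 min RT. Signal loss = tyrosine-FITC cleavage. No-enzyme wells = max signal.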
TDP1 cell noCPT – qHTS for Inhibitors of human tyrosyl-DNA phosphodiesterase 1 (TDP1): qHTS in cells in absence of CPT | DT40 Tdp1-/- hTDP1 cells, no CPT, ATP luminescence, 48 h | Potency, µM (top dose mostly 46.2 µM), for the others: at the top dose activity change, negative = growth inhibition, hits mostly inhibitors | hit rate 15% among 420,000 | AID 686978, 2013; note: potency is the fitted concentration of half-maximal effect; % is set by controls: 0 for no effect and ±100 for the full control effect; nearly all actives have a fitted effect of over 55% in size
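Luminescent ATP content (CellTiter-Glo) served as the growth readout. Knockout chicken DT40 cells expressing human TDP1 were exposed to compounds without camptothecin for a minimum 48 hr at 37 °C.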
IL1B secr inh – inflammasome signaling inhibition, IL-1 beta readout. AID 743279. THP-1 LPS/ATP IL-1B secretion, AlphaLISA, 16 h; hits give low values. activity change, % at 57.5 µM. hit rate 4.7% among 360,000; in the data active = activity change below about -50%; inconclusive = mostly about -30% to -49%; note: % is set by controls: 0 for no effect and ±100 for the full control effect
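THP-1 cells pretreated 1 hr with compounds (up to 57.5 uM final), then stimulated with LPS (250 ng/mL final) plus ATP (1.25 mM final); secreted IL-1B measured by AlphaLISA after 16 hr, decreased signal indicating inhibition.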
* = called active by the depositor; u = inconclusive; x = not tested or not shown; [ ] = another dose, or the depositor's remark. Unless noted, calls come from the whole dose curve; as a rule, active = well fitted curve in the direction sought with a large enough effect; inconclusive = small, poorly fitted or top-dose-only effect, or another doubt; inactive = no such curve, though single readings can be large; an effect the other way counts as inactive or inconclusive.

SMILES	HepG2 tox	TGFb inhibitor	TDP1 cell CPT	TDP1 block	TDP1 cell noCPT	IL1B secr inh
COc1ccccc1C(=O)Nc1ccc(S(=O)(=O)N2CCc3ccccc32)cc1	-4.8%	-8.5%	u	6.6%	20.6µM*	-9.0
C[C@@H]1C=CCC(=O)OC[C@H](C)C(=O)OC[C@H]2O[C@H]1C=C[C@H]2O	x	x	x	7.9%[21 µM]	x	x
O=C(OCC#CCSc1nnc(-c2cccc3ccccc23)o1)c1ccc2ccccc2c1	-0.5%	8.0%	x	-4.4%	x	x
O=C1CCCN1CCCNc1nc2c(S(=O)(=O)c3ccccc3)nnn2c2ccc(Cl)cc12	-18.0%	-12.4%	20.6µM*	2.0%	u	u
CCCCOC(=O)Cn1nnc2sc(-c3ccccc3)cc2c1=O	-19.4%	-22.0%	-13.7%	9.3%	-20.1%	x
O=C(O)c1cc(C(=O)O)cc(N2C(=O)CSC2=S)c1	-2.1%	-3.0%	4.1%	-7.5%	24.7%	0.0
COc1ccc2c(Cl)c(C(=O)NN)sc2c1	-2.1%	9.6%	-7.8%	5.9%	-11.0%	u
CCOc1ccccc1NC(=O)CSc1nnnn1C1CCCC1	-3.2%	-17.8%	0.3%	x	u	-9.1
Cc1ccc(C)c(OCC(O)CN2CCC(CN3C(=O)c4cccc5cccc(c45)C3=O)CC2)c1 (centres undefined)	-26.4%	u	5.17µM*	2.7%	5.8µM*	-97.0*
COC(=O)c1ccc(/C=N/OCC(=O)NC2CCCC(C)C2C)cc1 (centres undefined)	-28.4%	-7.3%	u	-1.4%	u	4.2
COC(=O)[C@H]1[C@H]2CC3c4[nH]c5ccccc5c4CCN3C[C@@H]2CC[C@@H]1O (some centres undefined)	x	x	10.9%	9.0%[56.1 µM]	4.0%	x
O=C(CSc1nnc2scc(-c3ccccc3)n12)Nc1nsc(-c2ccccc2)n1	-7.2%	-20.3%	14.6µM*	5.2%	23.1µM*	u
CCOC(=O)N1CCN(CC(O)COc2ccccc2[N+](=O)[O-])CC1 (centres undefined)	3.2%	-12.9%	3.6%	x	16.7%	2.4
Cc1cc(C)c(NC(=O)c2ccccc2CCc2ccccc2)c(C)c1	-42.6%	u	18.4µM*	0.0%	u	12.7
CC(=O)N(C)c1ccc(OCC(O)Cn2c(C)nc3ccccc32)cc1 (centres undefined)	-1.6%	-3.6%	5.8µM*	1.3%	6.51µM*	0.0
CC(=O)Nc1ccc(N/C(N)=N/c2nc(C)cc(C)n2)cc1	0.0%	9.9%	u	0.0%	u	-93.2*
O=Cc1nccc2ccccc12	10.9%	-0.2%	9.2µM*	x	6.51µM*	-6.6
Cc1ccc(-c2cc([C@H]3[C@H]4C=CC[C@@H](C)[C@@H]4C(=O)N3Cc3ccccc3)ccc2F)cc1	-18.7%	0.4%	u	-3.5%	20.6µM*	15.3
COc1cccc(OCC(Cn2c(C)nc3ccccc32)OC(C)=O)c1 (centres undefined)	0.8%	-0.8%	u	2.7%	8.2µM*	-1.9
O=C(CSc1nnc2scc(-c3ccccc3)n12)Nc1nsc(-c2ccc(Cl)cc2)n1	-30.1%	2.6%	16.4µM*	x	20.6µM*	33.5
Cc1cccc(N2CCN(C(=O)C3CCN(S(=O)(=O)c4c(C)noc4/C=C/c4ccccc4F)CC3)CC2C)c1 (centres undefined)	-16.7%	u	10.3µM*	6.5%	6.51µM*	x
COc1ccc2c(CC(=O)NCCN3C(=O)S/C(=C\c4cccnc4)C3=O)coc2c1	-4.0%	28.2%	u	7.7%	u	-24.7
Cc1ccc(N2C(=O)CSC23C(=O)N(CC(=O)NCCc2ccccc2)c2ccccc23)cc1 (centres undefined)	-2.7%	-5.9%	-21.9%	-1.1%	-6.2%	x
COc1ccc(C2(CNC(C)=O)CCOCC2)cc1OC	-30.6%	-18.5%	1.7%	2.0%	2.9%	18.5
COc1ccc2c(c1)cc(C(=O)N[C@@H](Cc1ccccc1)C(=O)O)n2C	-5.8%	-1.2%	0.5%	x	-23.9%	6.0
SMILES	HepG2 tox	TGFb inhibitor	TDP1 cell CPT	TDP1 block	TDP1 cell noCPT	IL1B secr inh
Cc1nc2cc3c(=O)n(C)cnc3cc2n1Cc1ccccc1	3.6%	8.9%	-15.2%	x	16.4µM*	0.0
O=C(CN1CCN(C(=O)c2ccco2)CC1)Nc1c2c(nc3c1CCC3)CCCC2	-27.5%	-10.2%	-28.2%	89.1µM*	-29.2%	-6.8
O=C(NC1CCCCC1)c1ccc(CSc2nc3cccnc3n2Cc2ccc(F)cc2)cc1	-77.8%	u	u	2.5%	13µM*	x
Cn1cc(/C=C/C(=O)c2ccccc2)c2ccccc21	-60.7%	0.0%	-22.8%	8.7%	u	-3.8
Cc1cc(C)c(S(=O)(=O)N2CCCCC2CCNC(=O)C(=O)NCCN2CCOCC2)c(C)c1 (centres undefined)	6.2%	-3.4%	u	1.8%	u	-10.2
CCC(C)NC(=O)CN1C(=O)c2cccc3cccc1c23 (centres undefined)	0.5%	-19.1%	7.4%	5.0%	-8.8%	-0.5
CN(C(=O)COC(=O)c1ccc(Cl)c(S(=O)(=O)NCc2ccccc2)c1)C1CCS(=O)(=O)C1 (centres undefined)	-1.4%	-4.8%	-17.0%	x	3.4%	11.4
CC(=O)c1ccc2c(c1)N(C)c1ccccc1S2	-31.6%	8.6%	-19.8%	x	u	-16.4
COc1ccc(O[C@H]2C=C[C@@H](c3ccccc3)O[C@H]2COC(=O)CC/C(C)=N\O[C@@H](C)CN2CCCc3nc(C)c(C)cc32)cc1	x	x	x	3.7%[21 µM]	x	x
COc1ccccc1C1c2ccc3ccccc3c2Oc2ncn(CCCO)c(=N)c21 (centres undefined)	-32.3%	0.0%	23.1µM*	x	23.1µM*	-96.8*
O=[N+]([O-])c1cc(-c2ccc(/C=N/c3nc4ccccn4c3-c3ccco3)o2)ccc1Cl	-25.4%	-5.3%	u	5.1%	23.1µM*	u
